AC50 and activity, negative = inhibition data for 95 compounds are collected here from PubChem BioAssay AID1851 (National Center for Advancing Translational Sciences (NCATS), 2009).

SMILES strings stand for the structures. Among all 16,000 compounds or so, about 5,700 (36%) were called active. Inconclusive results (about 24%) are left out. The list shows a part of the results. Unmarked numbers belong to inactive results. Calls follow the shape of the dose curve; as a rule, active = well fitted curve in the direction sought with a large enough effect; inconclusive = small, poorly fitted or top-dose-only effect, or effect the other way; inactive = no such curve, though single readings can be large or run the other way.
% is scaled to controls: 0 for no effect and ±100 for the full control effect.

Sequence of Cytochrome P450 1A2 (Homo sapiens) (P05177 whole entry, looked up): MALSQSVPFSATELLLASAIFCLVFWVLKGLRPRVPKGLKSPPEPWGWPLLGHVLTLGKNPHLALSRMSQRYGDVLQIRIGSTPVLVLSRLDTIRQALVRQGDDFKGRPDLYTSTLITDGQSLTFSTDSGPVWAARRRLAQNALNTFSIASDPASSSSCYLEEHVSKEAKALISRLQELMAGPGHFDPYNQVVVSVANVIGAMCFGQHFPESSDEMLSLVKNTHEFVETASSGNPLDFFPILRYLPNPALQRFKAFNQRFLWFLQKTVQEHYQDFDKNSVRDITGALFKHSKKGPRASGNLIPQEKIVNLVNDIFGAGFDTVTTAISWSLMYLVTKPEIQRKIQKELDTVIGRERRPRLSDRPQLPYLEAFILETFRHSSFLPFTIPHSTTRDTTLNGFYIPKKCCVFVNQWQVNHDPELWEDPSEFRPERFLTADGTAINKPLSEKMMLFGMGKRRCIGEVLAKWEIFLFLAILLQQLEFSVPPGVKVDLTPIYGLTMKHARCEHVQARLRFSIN

The test has as its target Cytochrome P450 1A2 (Homo sapiens) (UniProt P05177). The test can be described thus: Cytochrome panel assay with activity outcomes. As to conditions: recombinant CYP, pro-luciferin dealkylation, luminescence, p450-cyp1a2; series mostly up to 57.1 µM.
As a reminder, the AC50 is the midpoint of the concentration-response curve, whichever way the signal moves. With `COc1ccc2cc(C)c3nnc(SCC(=O)Nc4nc(-c5ccccc5)cs4)n3c2c1`, the AC50 entry is “inactive”.
The same measure, in the same setting: as for `Cc1ccsc1/C=N/Nc1nc(Cl)c(Cl)cc1Cl`, the figure is 2 µM (active).
For the compound `CCCn1nc2cc(C(=O)NCCc3ccc(C)cc3)ccc2c1OCC`, the AC50 result is “inactive”.
As to `Cc1cc(-c2cccc([N+](=O)[O-])c2)nc2ccc3ccccc3c12`, the half-maximal activity concentration (AC50) is 0.631 µM (active).
Still for that read-out and setting: the value for `O=C(O)CN(CCN(CC(=O)O)CC(=O)O)CCN(CC(=O)O)CC(=O)O` was “inactive”.
On the same count and under the same terms, as for `CC(=O)N(/N=C1\Sc2ccccc2C1=O)c1ccccc1C`, the figure is 14.1 µM (active); as for `C[n+]1cn(CC(O)COCc2ccccc2)c2ccccc21` (stereo not given), “inactive”.
For the compound `O=C(O)C1(C(=O)O)CCN(S(=O)(=O)c2ccccc2)CC1`, the activity, negative = inhibition was 13.9% [at 2.29 µM].
As to `OCCNc1ncnc2nc[nH]c12`, the activity, negative = inhibition was -5.82% [at 11.4 µM].
Turning to `CCCNC(=O)OC[C@@H]1O[C@H](CCO/N=C(\C)CCN2CCCCc3nc(C)c(C)cc32)C=C[C@@H]1Oc1ccc(OC)cc1`, the activity, negative = inhibition is 3.81% [at 11.4 µM].
For `C[C@@H]1C[C@@H]2[C@H]3CCC4=CC(=O)C=C[C@]4(C)[C@]3(F)[C@@H](O)C[C@]2(C)[C@@]1(O)C(=O)CO`, the AC50 result is “inactive”.
Regarding `CC(=O)N[C@@H]1CONC1=O`, the activity, negative = inhibition is -16.9% [at 11.4 µM].
For the compound `CNc1ccnc(-c2ccccc2OC)n1`, the AC50 is 5.01 µM (active).
Still for that read-out and setting: as for `NC1=NC(=O)/C(=C/c2cccs2)S1`, the figure is 1.41 µM (active); as for `Cc1cc(C)c(S(C)(=O)=O)c(Oc2ccc(C(C)(C)C)cc2)n1`, 4.47 µM (active); as for `O=[N+]([O-])c1ccc(N2CCCC2)cc1N1CCCC1`, 0.316 µM (active).
Turning to `CC(C)CN1CCCC2(CCN(C(=O)c3cccn3C)CC2)C1`, the AC50 result is “inactive”.
On to `Cc1cnc(CNc2ccnc(-c3cccc(C#N)c3)n2)cn1`, for which the concentration at half-maximal activity (AC50) was 1.26 µM (active).
Still for that read-out and setting: the value for `O=C(c1cccc(F)c1)N1CCC2(CCCN(Cc3cc(C(F)(F)F)cc(C(F)(F)F)c3)C2)CC1` was “inactive”; that for `CCC(C)[C@H](NC(=O)NC1CCN(Cc2ccccc2)CC1)C(=O)OC` (stereo not given in full) was “inactive”.
The same measure, in the same setting: as for `O=C(Nc1cccc(C(=O)Nc2ccc(S(=O)(=O)O)c3cc(S(=O)(=O)O)cc(S(=O)(=O)O)c23)c1)Nc1cccc(C(=O)Nc2ccc(S(=O)(=O)O)c3cc(S(=O)(=O)O)cc(S(=O)(=O)O)c23)c1`, the entry is “inactive”; as for `CCCCCC/C(C)=C1/SC(=S)NC1=O`, 2.51 µM (active).
The same measure, in the same setting: as for `COc1ccc(OC)c2[nH]c(=O)c(CCNS(=O)(=O)c3ccccc3)cc12`, the figure is 12.6 µM (active); as for `CC(=O)c1sc(NC(=O)C(C)C)nc1C`, 10 µM (active).
For `Cc1noc(C)c1-c1nccc(N(C)Cc2ccco2)n1`, the concentration at half-maximal activity (AC50) is 2 µM (active).
For `CC(=NC1CCCCC1)c1ccccc1O`, the activity, negative = inhibition is -14.9% [at 11.4 µM].
On to `COc1cccc(Cn2c(=O)cnc3cncnc32)c1`, for which the half-maximal activity concentration (AC50) was 15.8 µM (active).
For the compound `C[C@@H]1[C@H]2CC[C@@H]3[C@@H]4CC=C5C[C@@H](N(C)C)CC[C@]5(C)[C@@H]4CC[C@@]32CN1C`, the AC50 result is “inactive”.
On the same count and under the same terms, the value for `Cc1ccc(-c2csc(C(C#N)=C3CCCC3)n2)cc1` was 3.55 µM (active).
For the compound `Cc1ccc(OCCCC(=O)NCc2ccco2)cc1`, the AC50 was 14.1 µM (active).
Still for that read-out and setting: the value for `CCOC(=O)CSc1nnc(NC(=O)c2cccc(S(=O)(=O)N3CCCCCC3)c2)s1` was “inactive”; that for `Nc1cc(-c2nn[nH]n2)ccc1F` was “inactive”; that for `COc1ccc2c(c1)OC1=C(C(=O)CCC1)C2C1=C(O)CCCC1=O` (stereo not given) was 7.08 µM (active).
Same read-out and setting: as for `Cc1nc(NC(N)=S)sc1C(=O)Nc1ccccc1`, the figure is 8.91 µM (active); as for `Cc1ccc(S(=O)(=O)CC(O)CN2CCCC2=O)cc1` (stereo not given), “inactive”; as for `COc1cccc(-c2nc(NCCc3c[nH]c4ccc(OC)cc34)c3ccccc3n2)c1`, 1.58 µM (active).
Consider `C[C@@H](CCc1ccc(O)cc1)NCCc1ccc(O)c(O)c1`, for which the AC50 result is “inactive”.
Still for that read-out and setting: the value for `Cc1ccccc1C(=O)Oc1ccc(Br)cc1C(=S)N1CCCC1` was “inactive”.
Still for that read-out and setting: the value for `CC(Sc1ccc2c(c1)OCCO2)C(=O)Nc1ncc(Cl)cc1Cl` (stereo not given) was 6.31 µM (active); that for `O=C(c1cnccn1)N1CCC[C@@]2(CCN(c3cccc(-c4ccccc4)c3)C2)C1` was 25.1 µM (active); that for `O=C(Nc1cccc(F)c1)/C(=C\c1ccco1)NC(=O)c1cccs1` was 4.47 µM (active).
Same read-out and setting: the value for `CN(C)CCNC(=O)c1cc(Br)ccc1Cl` was 11.2 µM (active).
Turning to `CN1C(=O)CC[C@@H]1c1cccnc1`, the AC50 result was “inactive”.
For `CCOC(=O)c1nnn(-c2nonc2N)c1-c1ccccc1`, the AC50 is 0.891 µM (active).
Still for that read-out and setting: as for `CCn1c(SCC(=O)c2ccccc2)nnc1-c1cccs1`, the figure is 3.55 µM (active).
Turning to `COc1ccc(-c2nn3cnnc3s2)cc1OC`, the AC50 is 20 µM (active).
As for `O=C1C2Sc3[nH]c(=O)sc3C(c3ccccc3)C2C(=O)N1c1ccc(Cl)cc1` (stereo not given), the AC50 result is “inactive”.
The same measure, in the same setting: the value for `O=C(COC(=O)c1cccnc1Nc1cccc(C(F)(F)F)c1)NCc1ccc2c(c1)OCO2` was 3.55 µM (active); that for `COCCNc1ncnc2ccc(-c3ccc(N(C)C)cc3)cc12` was 0.251 µM (active).
Same read-out and setting: as for `COCCn1c(=O)c(-c2cn(C)c3ccccc23)nc2cnc(OCc3ccccc3)nc21`, the figure is 5.01 µM (active); as for `c1nc(NCCN2CCOCC2)c2cc(-c3ccc4c(c3)OCO4)ccc2n1`, 2.51 µM (active).
Still for that read-out and setting: the value for `COc1ccc(Oc2ncc3nc(-c4cccs4)c(=O)n(C)c3n2)cc1` was 3.16 µM (active).
On to `COc1cccc(C2=NOC(C(=O)Nc3ccc(OC)c(OC)c3)C2)c1` (stereo not given), for which the AC50 is 10 µM (active).
Still for that read-out and setting: the value for `CCCNc1c(F)c(F)c2c(C)c3ccccc3nc2c1F` was 0.708 µM (active); that for `CCCC(=O)Nc1nc(C(=O)OCC)cs1` was 15.8 µM (active).
Take `COC(=O)[C@@]1(Cc2ccc(F)cc2)[C@H]2c3cc(C(=O)N(C)C)n(CCCNc4ccc(C(F)(F)F)cc4Cl)c3C[C@H]2CN1C(=O)c1ccccc1`: the AC50 entry is “inactive”.
On the same count and under the same terms, the value for `CCOC(=O)c1c(NC(=O)CCCN2CCOCC2)sc2c1CC(C)(C)OC2` was 14.1 µM (active).
On the same count and under the same terms, as for `Cc1cccc(C(=O)NNC(=O)C(=O)NC(C)(C)C)c1`, the entry is “inactive”.
Consider `O=C1CSC2(CCN(CCCN3c4ccccc4Sc4ccc(Cl)cc43)CC2)N1`, for which the AC50 is 3.16 µM (active).
Regarding `O/N=C/c1ccccc1OCc1ccc(Cl)cc1`, the AC50 is 2.24 µM (active).
The same measure, in the same setting: the value for `C[N+](C)(C)CC(=O)O` was “inactive”; that for `COc1ccc(CCNc2nc(-c3cccnc3)cs2)cc1OC` was 0.355 µM (active).
On the same count and under the same terms, the value for `Cc1cc(Cl)ccc1Oc1ncc(-c2ccc(Cl)cc2)cn1` was 0.794 µM (active); that for `O=C(NCCN1CCOCC1)c1nn2c(c1Cl)NC(c1ccccc1)CC2C(F)(F)F` (stereo not given) was “inactive”; that for `Cc1cccc(CNc2ccnc(-c3ccccc3Cl)n2)c1` was 1.58 µM (active).
`CCOC(=O)C1CCCN(C(=O)/C=C/c2cccc([N+](=O)[O-])c2)C1` (stereo not given): the half-maximal activity concentration (AC50) was 11.2 µM (active).
Regarding `CC(C)Cn1c(C(C)C)nc([N+](=O)[O-])c1S(=O)(=O)c1ccc(F)cc1`, the AC50 entry was “inactive”.
Still for that read-out and setting: the value for `Nc1nc(Cl)nc2c1ncn2[C@@H]1O[C@@H](CO)[C@@H](O)[C@H]1O` was “inactive”.
On to `CC(C)NC(=O)N1CCCC2(CCN(C(=O)c3csnn3)CC2)C1`, for which the AC50 entry is “inactive”.
For the compound `O=C(O)c1ccc([N+](=O)[O-])c(P(=O)(O)O)c1`, the activity, negative = inhibition is -9.8% [at 11.4 µM].
On the same count and under the same terms, as for `C/C=C\C1=C(CO)C(=O)C2O[C@]2(CC=C(C)C)C1=O` (stereo not given in full), the figure is -6.49% [at 11.4 µM].
For `COc1[nH]c2ccc(F)cc2c1C(=O)OCC1CCN(CCNS(C)(=O)=O)CC1`, the AC50 result is “inactive”.
In the case of `O=C1c2ccccc2C(=O)N1CC1c2ccccc2CCN1S(=O)(=O)c1ccccc1` (stereo not given), the AC50 result was “inactive”.
The same measure, in the same setting: as for `CCn1c2ccccc2c2cnc(N=CN(C)C)c(C#N)c21`, the figure is 1.41 µM (active); as for `CCN(Cc1ccccc1)Cc1cccc([N+](=O)[O-])c1`, 5.01 µM (active).
The same measure, in the same setting: as for `Cn1c(=O)c2c(n(Cc3ccccc3)c1=O)NC(=O)C2CC(=O)NCc1cccc(Cl)c1` (stereo not given), the entry is “inactive”; as for `O=C(NCCCN1CCC(Cc2ccccc2)CC1)C1CCN(S(=O)(=O)N2CCOCC2)CC1`, “inactive”; as for `CSc1nc(Cl)cc(N(CCO)CCO)n1`, “inactive”.
For `O=C(NCc1cc(F)cc2c1OCCO2)[C@H]1C[C@@H]1[C@H](NP(=O)(c1ccccc1)c1ccccc1)c1ccccc1`, the AC50 was 15.8 µM (active).
Still for that read-out and setting: as for `CN(C)C(CNC(=O)NC1CCCCC1)c1cccnc1` (stereo not given), the entry is “inactive”.
Consider `N#Cc1cccc(-c2nc(NCc3cccs3)c3ccccc3n2)c1`, for which the AC50 is 0.316 µM (active).
Still for that read-out and setting: as for `O=c1c(-c2ccc(O)cc2)coc2cc(O)cc(O)c12`, the figure is 5.01 µM (active); as for `O=c1c(-c2cccc(Cl)c2)nc2cncnc2n1Cc1ccccc1`, 1 µM (active).
Turning to `Clc1ccc(SCc2cc(-c3ccccc3)no2)cc1`, the AC50 was 6.31 µM (active).
Regarding `O=C(NNC(=S)NC(=O)c1cccnc1)c1ccccc1`, the AC50 result was “inactive”.
With `COc1cc(C(=O)Nc2cc(C(F)(F)F)ccc2Cl)cc(OC)c1OC`, the AC50 is 5.01 µM (active).
The same measure, in the same setting: the value for `N#Cc1cccc(-c2cc(-n3ccnc3)ncn2)c1` was 0.126 µM (active).
On the same count and under the same terms, the value for `O=S(=O)(NCCCCCCc1ccccc1)c1cccc2c(Cl)cccc12` was 15.8 µM (active); that for `Cc1cc(C)cc(N(CC(=O)NCCSc2ccccn2)S(=O)(=O)c2ccccc2)c1` was “inactive”.
Consider `C=CC[C@@H]1C=C[C@@H](O/N=C\c2ccc(C(=O)N3[C@H](c4ccc(C)cc4)[C@@H](C)CC[C@H]3C(=O)OC)cc2)[C@@H](CO)O1`, for which the activity, negative = inhibition is -12.6% [at 11.4 µM].
With `Cc1nc2c(C#N)c(C)[nH]n2c(=O)c1Cc1ccccc1`, the AC50 entry was “inactive”.
The same measure, in the same setting: the value for `CS(=O)(=O)N1CCC2(CCCN(c3ccncc3)C2)CC1` was “inactive”.
For `CCOC(=O)c1cc(CC)sc1NC(=O)c1cc(OCC)c(OCC)c(OCC)c1`, the AC50 entry is “inactive”.
As for `CCCC(=O)Nc1nnc(Cc2ccccc2)s1`, the AC50 is 12.6 µM (active).
For `CCc1nnc(NC(=O)c2c(C)nn(-c3ccccc3)c2Cl)s1`, the AC50 is 7.08 µM (active).
